Holding throughout (details): mRNA level, 48 h; actives raise or lower the signal
Read-out in assay [1]: Apoptosis regulator Bcl-2 (Homo sapiens) (UniProt P10415)
Put plainly: LTEA_HepaRG_BCL2: Life Technologies and Expression Analysis (LTEA) Assay for Bcl-2 gene using HepaRG (AID 2283475). The method, boiled down: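 Each chemical was tested in duplicate on HepaRG cultures held in serum-free induction medium for 48 h, highest concentration 100 uM with half-log dilutions. Transcript levels came from multiplexed qRT-PCR, normalised to housekeeping genes; activity was scored in either direction relative to DMSO.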

Read-out in assay [2]: Bcl-2 (BID) gene, BID (gene 637)
Put plainly: LTEA_HepaRG_BID: Life Technologies and Expression Analysis (LTEA) Assay for Bcl-2 (BID) gene using HepaRG (AID 2283476). The method, boiled down: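 Assay used HepaRG hepatic cells treated 48 h in serum-free medium with half-log dilutions from 100 uM. Endpoint: BID mRNA, qRT-PCR, normalized to ACTB/GAPDH/POLR2A.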

Read-out in a further assay: Caspase-3 (Homo sapiens) (UniProt P42574)
Put plainly: LTEA_HepaRG_CASP3: Life Technologies and Expression Analysis (LTEA) Assay for cysteine-aspartic acid protease (CASP3) using HepaRG (AID 2283477). The method, boiled down:
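Differentiated HepaRG cells, plated 48 h, were treated in duplicate in serum-free induction medium for 48 h with eight half-log concentrations up to 100 uM in 0.5% DMSO. CASP3 mRNA measured by qRT-PCR, normalized to ACTB, GAPDH, POLR2A.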

Read-out in assay [3]: Cytochrome P450 (CYP24A1), CYP24A1 (gene 1591)
Kind of assay: LTEA_HepaRG_CYP24A1: Life Technologies and Expression Analysis (LTEA) Assay for Cytochrome P450 (CYP24A1) using HepaRG (AID 2283478). The procedure, abridged: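 HepaRG cells plated 48 h, then exposed in duplicate in serum-free induction medium for 48 h to 8-point half-log series from 100 uM in 0.5% DMSO. CYP24A1 mRNA by Fluidigm qRT-PCR, normalized to ACTB, GAPDH, POLR2A; bidirectional fit versus DMSO.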

Read-out in assay [4]: Cytochrome P450 (CYP1A2), CYP1A2 (gene 1544)
Kind of assay: LTEA_HepaRG_CYP1A2: Life Technologies and Expression Analysis (LTEA) Assay for Cytochrome P450 (CYP1A2) using HepaRG (AID 2283479). The procedure, abridged: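 Differentiated human HepaRG cells in serum-free induction medium exposed 48 hours in duplicate to 8 half-log concentrations from 100 uM, 0.5% DMSO. CYP1A2 mRNA quantified by qRT-PCR, normalized to ACTB, GAPDH and POLR2A; bidirectional fitting versus DMSO.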

Read-out in assay [5]: cysteine-aspartic acid protease (CASP8), CASP8 (gene 841)
Kind of assay: LTEA_HepaRG_CASP8: Life Technologies and Expression Analysis (LTEA) Assay for cysteine-aspartic acid protease (CASP8) using HepaRG (AID 2283480). The method, boiled down: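 qRT-PCR readout of CASP8 mRNA, normalized to three housekeeping genes, after 48 h chemical exposure of HepaRG cells; 8-point half-log series, top 100 uM, 0.5% DMSO vehicle. Bidirectional curve fitting against DMSO baseline.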

Read-out in assay [6]: Cytochrome P450 (CYP2B6), CYP2B6 (gene 1555)
Kind of assay: LTEA_HepaRG_CYP2B6: Life Technologies and Expression Analysis (LTEA) Assay for Cytochrome P450 (CYP2B6) using HepaRG (AID 2283481). The method, boiled down:
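Differentiated human HepaRG cells in serum-free induction medium, dosed in duplicate for 48 h over 8 half-log concentrations topping at 100 uM (0.5% DMSO). CYP2B6 mRNA measured by TaqMan qRT-PCR, normalized to ACTB, GAPDH, POLR2A; bidirectional fit versus DMSO.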

Read-out in a further assay: CYP2C8 (gene 1558)
Put plainly: LTEA_HepaRG_CYP2C8: Life Technologies and Expression Analysis (LTEA) Assay for CYP2C8 using HepaRG (AID 2283483). The method, boiled down:
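HepaRG (human liver line), 48 h chemical exposure, 8-pt half-log series from 100 uM, 0.5% DMSO vehicle. Readout: CYP2C8 transcript by qRT-PCR, housekeeping-normalized. Bidirectional fit vs DMSO baseline.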

Read-out in another assay: CYP2C9 (gene 1559)
Kind of assay: LTEA_HepaRG_CYP2C9: Life Technologies and Expression Analysis (LTEA) Assay for CYP2C9 using HepaRG (AID 2283484). The procedure, abridged: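 HepaRG, 48 h dosing, 8-pt half-log series, top 100 uM, 0.5% DMSO vehicle. Read-out: CYP2C9 transcript by TaqMan qRT-PCR, housekeeping-normalized (ACTB/GAPDH/POLR2A). Gain or loss fitted vs DMSO baseline.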

Read-out in the next assay: CYP2E1 (gene 1571)
Kind of assay: LTEA_HepaRG_CYP2E1: Life Technologies and Expression Analysis (LTEA) Assay for CYP2E1 using HepaRG (AID 2283485). The method, boiled down: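 Assay uses 48 h exposure of HepaRG hepatic cells, eight concentrations to 100 uM. Expression of CYP2E1 is quantified by TaqMan qRT-PCR with ACTB, GAPDH and POLR2A normalization; curves fitted in both directions relative to vehicle.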

Read-out in the next assay: CYP4A11 (gene 1579)
Put plainly: LTEA_HepaRG_CYP4A11: Life Technologies and Expression Analysis (LTEA) Assay for CYP4A11 using HepaRG (AID 2283486). The method, boiled down:
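Differentiated HepaRG cells, 48 h after plating, exposed in duplicate for 48 h to 8 half-log concentrations up to 100 uM in 0.5% DMSO in serum-free induction medium. CYP4A11 mRNA measured by TaqMan qRT-PCR, normalized to ACTB, GAPDH and POLR2A.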

Read-out in assay [7]: Cytochrome P450 3A4 (Homo sapiens) (UniProt P08684)
Kind of assay: LTEA_HepaRG_CYP3A4: Life Technologies and Expression Analysis (LTEA) Assay for CYP3A4 using HepaRG (AID 2283487). The method, boiled down:
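Differentiated HepaRG cells, plated 48 h, then dosed 48 h in serum-free induction medium with 0.5% DMSO, 8 half-log concentrations up to 100 uM, duplicate. CYP3A4 mRNA by qRT-PCR, normalized to ACTB/GAPDH/POLR2A; bidirectional fit versus DMSO.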

Read-out in assay [8]: DNA damage-inducible transcript 3 (DDIT3), DDIT3 (gene 1649)
Kind of assay: LTEA_HepaRG_DDIT3: Life Technologies and Expression Analysis (LTEA) Assay for DNA damage-inducible transcript 3 (DDIT3) using HepaRG (AID 2283488). The method, boiled down:
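Eight-point concentration-response (100 uM highest, half-log dilutions) in HepaRG, 48 h, duplicate wells. Endpoint: qRT-PCR mRNA, normalized (ACTB, GAPDH, POLR2A), bidirectional fitting with DMSO as baseline.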

Read-out in assay [9]: Pro-epidermal growth factor (Homo sapiens) (UniProt P01133)
Put plainly: LTEA_HepaRG_EGF: Life Technologies and Expression Analysis (LTEA) Assay for Epidermal growth factor (EGF) using HepaRG (AID 2283489). The procedure, abridged:
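HepaRG cells (~100,000/well, 48 h pre-culture) exposed in duplicate for 48 h in serum-free induction medium to 8 half-log concentrations up to 100 uM in 0.5% DMSO. EGF mRNA by qRT-PCR, normalized to ACTB/GAPDH/POLR2A; bidirectional fit versus DMSO.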

Read-out in assay [10]: Early growth response protein 1 (EGR1) transcription factor, EGR1 (gene 1958)
Put plainly: LTEA_HepaRG_EGR1: Life Technologies and Expression Analysis (LTEA) Assay for Early growth response protein 1 (EGR1) transcription factor using HepaRG (AID 2283490). The method, boiled down:
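HepaRG, 48 h exposure, 8-pt half-log series from 100 uM, 0.5% DMSO vehicle; EGR1 transcript by TaqMan qRT-PCR (Fluidigm array), housekeeping-normalized; bidirectional fit relative to DMSO baseline.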

Read-out in assay [11]: Ezrin (EZR), EZR (gene 7430)
Kind of assay: LTEA_HepaRG_EZR: Life Technologies and Expression Analysis (LTEA) Assay for Ezrin (EZR) using HepaRG (AID 2283491). The procedure, abridged:
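EZR transcript levels came from Fluidigm qRT-PCR and were normalized to three housekeeping genes after 48 h chemical exposure of HepaRG cells. Dosing used an 8-point half-log series with a 100 uM top concentration in 0.5% DMSO, tested in duplicate; both directions were fitted versus vehicle.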

Read-out in assay [12]: Cytochrome P450 3A7 (Homo sapiens) (UniProt P24462)
Kind of assay: LTEA_HepaRG_CYP3A7: Life Technologies and Expression Analysis (LTEA) Assay for CYP3A7 using HepaRG (AID 2283492). The method, boiled down: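 Differentiated HepaRG cells in serum-free induction medium exposed 48 h in duplicate to 8-point half-log series from 100 uM top in 0.5% DMSO. CYP3A7 mRNA by qRT-PCR, normalized to ACTB/GAPDH/POLR2A, bidirectional fit versus DMSO.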

Read-out in assay [13]: Apolipoprotein A-V (APOA5) gene, APOA5 (gene 116519)
Put plainly: LTEA_HepaRG_APOA5: Life Technologies and Expression Analysis (LTEA) Assay for Apolipoprotein A-V (APOA5) gene using HepaRG (AID 2283474). The procedure, abridged: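 Differentiated HepaRG cells in serum-free induction medium, exposed 48 h in duplicate to eight half-log concentrations topping at 100 uM (0.5% DMSO). APOA5 mRNA by Fluidigm TaqMan qRT-PCR, normalized to ACTB, GAPDH and POLR2A; bidirectional fit versus DMSO.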

Read-out in assay [14]: Cytochrome P450 2C19 (Homo sapiens) (UniProt P33261)
Put plainly: LTEA_HepaRG_CYP2C19: Life Technologies and Expression Analysis (LTEA) Assay for CYP2C19 using HepaRG (AID 2283482). The method, boiled down:
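Differentiated HepaRG cells in serum-free induction medium exposed 48 h in duplicate, 8 concentrations from 100 uM by half-log steps in 0.5% DMSO. CYP2C19 mRNA measured by TaqMan qRT-PCR, normalized to ACTB, GAPDH, POLR2A. Bidirectional fit versus DMSO.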

SMILES strings stand for the structures. Active and inactive are the calls of the source. Rule for the calls: active = hit-call score of the fitted dose curve at least 0.9, where 1 is the maximum; inactive = score below 0.9.

Chain of Cytochrome P450 3A7 (Homo sapiens) (P24462 whole entry, looked up): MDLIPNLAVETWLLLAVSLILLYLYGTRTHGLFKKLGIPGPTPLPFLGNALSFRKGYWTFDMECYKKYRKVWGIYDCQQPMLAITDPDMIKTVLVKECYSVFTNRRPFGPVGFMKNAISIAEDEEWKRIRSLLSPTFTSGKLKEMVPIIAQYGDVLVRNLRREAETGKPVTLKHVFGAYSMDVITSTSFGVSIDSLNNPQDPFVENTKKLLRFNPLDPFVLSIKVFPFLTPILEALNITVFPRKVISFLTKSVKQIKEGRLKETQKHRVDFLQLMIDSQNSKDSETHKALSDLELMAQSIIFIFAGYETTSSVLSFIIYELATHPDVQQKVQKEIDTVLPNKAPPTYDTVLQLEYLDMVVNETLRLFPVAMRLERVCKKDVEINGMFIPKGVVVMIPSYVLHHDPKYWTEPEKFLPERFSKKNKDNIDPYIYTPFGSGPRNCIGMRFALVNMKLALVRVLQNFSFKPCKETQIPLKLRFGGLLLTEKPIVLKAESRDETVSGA
Chain of Cytochrome P450 2C19 (Homo sapiens) (P33261 whole entry, looked up): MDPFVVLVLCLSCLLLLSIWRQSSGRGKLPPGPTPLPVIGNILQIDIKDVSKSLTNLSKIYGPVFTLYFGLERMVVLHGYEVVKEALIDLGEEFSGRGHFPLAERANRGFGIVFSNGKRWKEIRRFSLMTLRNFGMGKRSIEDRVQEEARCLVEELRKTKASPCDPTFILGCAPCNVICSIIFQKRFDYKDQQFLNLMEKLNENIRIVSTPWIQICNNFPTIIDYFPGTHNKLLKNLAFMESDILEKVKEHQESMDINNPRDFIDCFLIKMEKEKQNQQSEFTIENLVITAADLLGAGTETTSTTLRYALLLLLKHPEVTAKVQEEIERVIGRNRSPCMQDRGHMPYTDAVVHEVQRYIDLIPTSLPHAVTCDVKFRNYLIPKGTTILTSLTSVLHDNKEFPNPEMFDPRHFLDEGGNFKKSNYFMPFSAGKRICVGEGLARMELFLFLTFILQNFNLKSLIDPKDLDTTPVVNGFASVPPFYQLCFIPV
Chain of Apoptosis regulator Bcl-2 (Homo sapiens) (P10415 whole entry, looked up): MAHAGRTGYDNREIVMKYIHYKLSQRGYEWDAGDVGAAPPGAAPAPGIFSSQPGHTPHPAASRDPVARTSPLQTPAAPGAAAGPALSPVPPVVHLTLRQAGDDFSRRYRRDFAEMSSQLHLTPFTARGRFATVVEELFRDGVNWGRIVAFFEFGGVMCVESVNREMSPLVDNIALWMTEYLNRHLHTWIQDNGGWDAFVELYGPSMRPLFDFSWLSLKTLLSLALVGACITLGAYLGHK
Chain of Cytochrome P450 3A4 (Homo sapiens) (P08684 whole entry, looked up): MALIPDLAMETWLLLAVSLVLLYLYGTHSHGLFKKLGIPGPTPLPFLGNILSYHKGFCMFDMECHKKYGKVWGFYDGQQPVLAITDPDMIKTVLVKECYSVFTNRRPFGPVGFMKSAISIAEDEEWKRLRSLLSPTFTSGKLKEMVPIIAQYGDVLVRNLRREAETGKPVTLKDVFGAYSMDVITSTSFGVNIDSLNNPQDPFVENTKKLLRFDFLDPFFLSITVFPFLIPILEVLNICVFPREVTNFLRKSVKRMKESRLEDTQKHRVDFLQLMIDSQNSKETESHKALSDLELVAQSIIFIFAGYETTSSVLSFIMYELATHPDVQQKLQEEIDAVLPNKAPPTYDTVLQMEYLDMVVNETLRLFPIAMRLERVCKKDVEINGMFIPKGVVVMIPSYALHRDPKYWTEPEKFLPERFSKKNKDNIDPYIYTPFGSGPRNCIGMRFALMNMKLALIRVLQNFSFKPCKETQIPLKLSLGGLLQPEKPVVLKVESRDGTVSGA
Chain of Caspase-3 (Homo sapiens) (P42574 whole entry, looked up): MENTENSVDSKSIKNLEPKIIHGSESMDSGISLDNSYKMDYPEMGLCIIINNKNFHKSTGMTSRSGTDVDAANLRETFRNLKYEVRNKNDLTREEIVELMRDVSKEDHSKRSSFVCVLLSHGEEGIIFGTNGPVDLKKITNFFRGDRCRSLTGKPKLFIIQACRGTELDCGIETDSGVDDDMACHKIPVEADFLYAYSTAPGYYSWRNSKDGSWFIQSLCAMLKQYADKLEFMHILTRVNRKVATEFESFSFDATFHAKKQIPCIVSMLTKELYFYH

In general, AC50 refers to the concentration at which the activity in the assay is half-maximal. For the molecule `O=c1[nH]c2ccc(S(=O)CCN3CCC(Cc4ccc(F)cc4)CC3)cc2o1` (stereo unspecified), the molecule was called inactive (in assay [1]; in assay [2]; with Caspase-3 (Homo sapiens); in [3]; in [4]; in assay [5]). Also, the outcome in assay [11] was inactive. In addition, the AC50 was 82.3 µM (active) in assay [6]; 78.5 µM (active) with CYP2C8 (gene 1558); 71.1 µM (active) with CYP2C9 (gene 1559); 50 µM (active) with CYP2E1 (gene 1571); 82.6 µM (active) in the assay with CYP4A11 (gene 1579); 12.5 µM (active) in assay [7]. The AC50 in assay [8] was 50 µM (active); in assay [9] it was 30.7 µM (active); in assay [10] it was 50 µM (active); in [12], 90.1 µM (active).

Turning to `C1=CCCC=CCCC=CCC1`, the molecule was called inactive (in [13]; in [1]; in assay [2]; with Caspase-3 (Homo sapiens); in assay [4]; in assay [5]). In addition, the molecule was called inactive (in assay [6]; in [14]; with CYP2C8 (gene 1558); with CYP2C9 (gene 1559); with CYP2E1 (gene 1571); with CYP4A11 (gene 1579)). Moreover, the molecule was called inactive in assay [7], in [8], in assay [9], in assay [10], in [11] and in assay [12].

Take `CCOc1cccc(-n2cc(C(=O)N3CCN(c4cc(C(=O)O)c5ccccc5c4)CC3)nc2-c2ccc(C)cc2)c1`: the AC50 was 64.2 µM (active) in [13]; 84.5 µM (active) in [1]; 80.7 µM (active) in [2]; 82.9 µM (active) in the assay with Caspase-3 (Homo sapiens); 27.7 µM (active) in [4]; 87.9 µM (active) in assay [5]. The AC50 in [6] is 26.5 µM (active); in assay [14] it was 32.6 µM (active); with CYP2C8 (gene 1558) it was 25.6 µM (active); with CYP2C9 (gene 1559) it was 31.6 µM (active); with CYP2E1 (gene 1571) it was 14.7 µM (active); with CYP4A11 (gene 1579) it was 28.9 µM (active). Besides, the concentration at half-maximal activity (AC50) was 31.1 µM (active) in [7], 12.4 µM (active) in [8], 88 µM (active) in assay [9] and 83.7 µM (active) in assay [10]. Besides, the result in assay [3], in assay [11] and in [12] was inactive.

`On1ccccc1=S`: the result (in [13]; in [1]; in assay [2]; with Caspase-3 (Homo sapiens); in [3]; in [4]) was inactive. Moreover, the call (in assay [5]; in assay [6]; in assay [14]; with CYP2C8 (gene 1558); with CYP2C9 (gene 1559); with CYP2E1 (gene 1571)) was inactive. Besides, the molecule was called inactive (with CYP4A11 (gene 1579); in assay [7]; in assay [8]; in assay [10]; in assay [11]; in assay [12]).

In the case of `CC(C)=CCC/C(C)=C\CO`, the molecule was classed as inactive (in assay [13]; in [1]; in [2]; in the assay with Caspase-3 (Homo sapiens); in assay [5]; in [8]). Moreover, the molecule was called inactive in assay [9], in [10] and in assay [11].

For the origin of these results see PubChem BioAssay (EPA / NIEHS).
